Results reported in PubChem BioAssay (EPA / NIEHS).
Records with an inconclusive call do not appear. Activity calls are given as the source filed them. Rule for the calls, unless noted: active = hit-call score of the fitted dose curve at least 0.9, where 1 is the maximum; inactive = score below 0.9.

Tests used:
[1] = read-out: TIMP metallopeptidase inhibitor 1 (TIMP1), TIMP1 (gene 7076); experiment: BSK_MyoF_TIMP1: BioMAP Diversity Plus: MyoF Assay for TIMP metallopeptidase inhibitor 1 (TIMP1) Biomarker Activity (AID 2284269); conditions: primary human lung fibroblasts
How it was run: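 Fibroblasts from human lung are dosed with chemical, cultured 24 h, and assayed for TIMP-1 by ELISA. Increases over the DMSO baseline are scored, with SRB total-protein staining run in parallel for cytotoxicity.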

[2] = IUF_NPC2c_oligodendrocyte_migration_120hr: Leibniz Research Institute for Environmental Medicine (IUF) 120-hour Neural Progenitor Cell Migration Assay for Oligodendrocyte Migration (NPC2c) (AID 2284297);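 note: O4-positive oligodendrocyte migration distance divided by radial glia migration distance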
How it was run: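 hNPC spheres (GW 16-19 cortex), PDL/laminin, DMEM/F12 3:1 + 1% N2, 37C. Dosing day 0–5, half feed day 3, DMSO ≤0.1%. Fixed 120 h; O4 ICC + Hoechst, HCI. Readout: mean oligodendrocyte distance from sphere edge / radial glia distance.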

[3] = IUF_NPC2a_radial_glia_migration_120hr: Leibniz Research Institute for Environmental Medicine (IUF) 120-hour Neural Progenitor Cell Migration Assay for Radial Glia Migration (NPC2a) (AID 2284298)
How it was run: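 Hoechst-stained nuclei imaged at 120 h; algorithm maps sphere core by densest nuclei, sets migration edge at density threshold, gives radial glia migration distance (um) per well vs DMSO. hNPC spheres (0.3 mm), PDL/laminin, DMEM/F12 3:1 + 1% N2.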

[4] = IUF_NPC2a_radial_glia_migration_72hr: Leibniz Research Institute for Environmental Medicine (IUF) 72-hour Neural Progenitor Cell Migration Assay for Radial Glia Migration (NPC2a) (AID 2284299)
How it was run: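 Single 0.3 mm neurospheres were plated per well in N2 differentiation medium and exposed from the start of differentiation. After 72 hours, brightfield images were taken and radial glia migration from the sphere core edge was measured manually in four directions, averaged per well.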

[5] = IUF_NPC2b_neuronal_migration_120hr: Leibniz Research Institute for Environmental Medicine (IUF) 120-hour Neural Progenitor Cell Migration Assay for Neuron Migration (NPC2b) (AID 2284300)
How it was run: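 hNPC spheres, PDL/laminin, DMEM:F12 3:1 + 1% N2, 37C/5% CO2; 7 concentrations + solvent control (DMSO ≤0.1%), 5 d exposure, half-feed day 3. Fix 120 h, TUBB3 ICC, HCI: mean neuron migration distance ÷ glia distance.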

[6] = IUF_NPC3_neuronal_differentiation_120hr: Leibniz Research Institute for Environmental Medicine (IUF) 120-hour Neuronal Differentiation Assay (NPC3) (AID 2284301)
How it was run: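 Value is percent TUBB3-positive neurons among Hoechst-stained nuclei in the migration area, scored by trained CNN after 120 h differentiation. Primary hNPC spheres on poly-D-lysine/laminin, N2 medium, continuous dosing from day 0, half-refeed day 3; DMSO reference.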

[7] = IUF_NPC4_neurite_length_120hr: Leibniz Research Institute for Environmental Medicine (IUF) 120-hour Neuronal Morphology Assay for Neurite Length (NPC4) (AID 2284302)
How it was run: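 Neurite length, the mean in um across TUBB3-stained neurons, is derived by skeletonization of high-content images after 120 h differentiation. Compound exposure, 7 concentrations plus solvent control, ran from plating of hNPC spheres on poly-D-lysine/laminin, with medium half-replaced on day 3.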

[8] = IUF_NPC5_oligodendrocyte_differentiation_120hr: Leibniz Research Institute for Environmental Medicine (IUF) 120-hour Oligodendrocyte Differentiation Assay (NPC5) (AID 2284304; active = hit-call score of the fitted dose curve at least 0.9, where 1 is the maximum;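 note: primary human fetal neural progenitor spheres plated to migrate and differentiate; share of O4-positive cells among Hoechst nuclei found by CNN image analysis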)
How it was run: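 hNPC spheres, fetal cortex GW 16-19; PDL/laminin, DMEM:F12 3:1 + 1% N2, 37C/5% CO2; 7 concentrations + solvent control, 5 d exposure, half-change day 3. Readout: %O4+ of Hoechst+ nuclei in migration area, CNN classification; DMSO baseline.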

[9] = IUF_NPC4_neurite_area_120hr: Leibniz Research Institute for Environmental Medicine (IUF) 120-hour Neuronal Morphology Assay for Neurite Area (NPC4) (AID 2284305; active = hit-call score of the fitted dose curve at least 0.9, where 1 is the maximum)
How it was run: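 Neurite area (pixels, nuclei excluded) of TUBB3-positive neurons from hNPC spheres differentiating 5 days under continuous exposure at 37 C, 5% CO2. High-content imaging; loss of signal versus DMSO control across 7 concentrations.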

[10] = IUF_NPC2-5_cytotoxicity_72hr: Cytotoxicity Assessment at 72 hours in the Leibniz Research Institute for Environmental Medicine (IUF) Neural Progenitor Cell Migration and Differentiation Assay for Cytotoxicity (NPC2-5) (AID 2284306; active = hit-call score of the fitted dose curve at least 0.9, where 1 is the maximum;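 note: LDH release into supernatant measured by resorufin fluorescence marking membrane damage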)
How it was run: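 Membrane-integrity cytotoxicity at 72 h, read as LDH-driven resorufin fluorescence in supernatant. hNPC spheres from fetal cortex differentiate on coated plates in N2 medium, 37C, 5% CO2; seven serial compound concentrations plus solvent control (DMSO ≤0.1%).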

[11] = IUF_NPC2-5_cytotoxicity_120hr: Cytotoxicity Assessment at 120 hours in the Leibniz Research Institute for Environmental Medicine (IUF) Neural Progenitor Cell Migration and Differentiation Assay (NPC2-5) (AID 2284307; active = hit-call score of the fitted dose curve at least 0.9, where 1 is the maximum)
How it was run: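 hNPC spheres on PDL/laminin, N2 medium, 37C; 7 concs + solvent control, DMSO ≤0.1%; 5-day exposure, half medium changed day 3. LDH in supernatant at 120 h, resazurin→resorufin fluorescence, gain-of-signal.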

[12] = IUF_NPC2-5_cell_number_120hr: Cell Number Assessment at 120 hours in the Leibniz Research Institute for Environmental Medicine (IUF) Neural Progenitor Cell Migration and Differentiation Assay (NPC2-5) (AID 2284308);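 note: count of Hoechst-stained nuclei in migration zone around plated human neural progenitor spheres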
How it was run: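 Hoechst-stained nuclei within the migration area were counted by automated high content imaging after 120 h. Single hNPC spheres differentiated on poly-D-lysine/laminin in DMEM/F12 (3:1) with 1% N2, compound present throughout, DMSO ≤0.1%.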

[13] = IUF_NPC2-5_viability_120hr: Viability Assessment at 120 hours in the Leibniz Research Institute for Environmental Medicine (IUF) Neural Progenitor Cell Migration and Differentiation Assay (NPC2-5) (AID 2284312)
How it was run: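 Alamar blue resorufin fluorescence read after 5 days of differentiation, with compound present from day 0 and replenished at day 3. Primary hNPC spheres on laminin-coated plates, 37C; seven concentrations plus solvent control, fitted against DMSO.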

[14] = VALA_TUBHUV_Agonist_CellCount: Viability Assessment in the VALA Sciences human Umbilical Vein Endothelial Tubule Formation (TUBHUV) Agonism Assay (AID 2284309; active = hit-call score of the fitted dose curve at least 0.9, where 1 is the maximum)
How it was run: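 Viability endpoint by fluorescent imaging of fixed nuclear/CD31-stained HUVEC–HDF co-cultures. Readout is cell count, fitted upward against 0.1% DMSO. Compound exposure was 72 h in 10 ng/ml VEGF, after 3-day co-culture priming.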

[15] = VALA_TUBIPS_Agonist_TubuleLength: VALA Sciences human iPS-derived Endothelial Tubule Formation (TUBIPS) Agonism Assay (AID 2284311; active = hit-call score of the fitted dose curve at least 0.9, where 1 is the maximum)
How it was run: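 Agonist-mode readout is the gain in imaged tubule length versus DMSO baseline. It was measured by fluorescence high-content imaging 72 h after dosing human iPSC-derived endothelial cells.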

[16] = VALA_TUBIPS_Antagonist_TubuleLength: VALA Sciences human iPS-derived Endothelial Tubule Formation (TUBIPS) Antagonist Assay (AID 2284313; active = hit-call score of the fitted dose curve at least 0.9, where 1 is the maximum)
How it was run: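 Tubule length was quantified by high-content imaging of CD31- and nuclear-stained cells, with 0.1% DMSO as neutral and 100 uM suramin as inhibition control. Compounds were applied for 3 days, in 10 ng/ml VEGF, to cultures pre-grown 3 days.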

[17] = VALA_MIGHUV2_CellCount: Viability Assessment in the VALA Sciences human Umbilical Vein Endothelial Cell Migration (MIGHUV) Assay, Area of Scratch Wound after Recovery (AID 2284314; active = hit-call score of the fitted dose curve at least 0.9, where 1 is the maximum)
How it was run: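 Viability read-out: Hoechst-stained nuclei counted by fluorescence imaging after a 24 h recovery period in fixed, scratched HUVEC plates. Compound was dosed within 30 min of scratching at six concentrations (triplicate); DMSO at 0.1 % served as baseline.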

[18] = VALA_MIGHUV2_Bcatenin: VALA Sciences human Umbilical Vein Endothelial Cell Migration (MIGHUV) Assay, Nuclear Translocation of beta-Catenin after Recovery (AID 2284315; active = hit-call score of the fitted dose curve at least 0.9, where 1 is the maximum)
How it was run: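 Nuclear beta-catenin imaged by immunofluorescence with Hoechst counterstain in fixed HUVEC, 24 h after scratch wounding and chemical addition. Six-point concentration-response in triplicate; activity scored as signal increase over 0.1% DMSO vehicle.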

[19] = VALA_MIGHUV2_WoundArea: VALA Sciences human Umbilical Vein Endothelial Cell Migration (MIGHUV) Assay, Area of Scratch Wound after Recovery (AID 2284316; active = hit-call score of the fitted dose curve at least 0.9, where 1 is the maximum)
How it was run: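 Wound-area endpoint read by fluorescence imaging of Hoechst-stained nuclei after a 24 h recovery period following scratch of HUVEC monolayers (9000 cells/well). Chemicals dosed within 30 min post-scratch, triplicate 6-point series, 0.1% DMSO vehicle; Cytochalasin D positive control.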

[20] = VALA_TUBHUV_Antagonist_CellCount: Viability Assessment in the VALA Sciences human Umbilical Vein Endothelial Tubule Formation (TUBHUV) Antagonism Assay (AID 2284310; active = hit-call score of the fitted dose curve at least 0.9, where 1 is the maximum)
How it was run: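 Read-out is imaged cell count after nuclear and CD31 staining, fitted against 0.1% DMSO vehicle. Compounds were added for 3 days, in 10 ng/ml VEGF assay medium, to HUVEC–HDF co-cultures pre-grown 3 days.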

Measured: AC50

COCCO
inactive: [1]

N#CSCSc1nc2ccccc2s1
active: [1] 11.4 µM

CCN(CC)C(=O)c1cccc(C)c1
not listed: [1] | [14] | [15] | [16] | [17] | [18] | [19] | [20]
inactive: all other assays above

O=C(O)c1ccccc1
not listed: [1] | [14] | [15] | [16] | [17] | [18] | [19] | [20]
inactive: all other assays above

CCC(C)OC(=O)N1CCCCC1CCO (stereo unspecified)
inactive: [1]

CCCN(CCC)C(=O)SCC
not listed: [1] | [14] | [15] | [16] | [17] | [18] | [19] | [20]
inactive: all other assays above

CC(C)CCCCCCc1ccc(O)cc1
inactive: [14] | [15] | [16] | [17]

Cc1nn(C)c(Oc2ccccc2)c1C=NOCc1ccc(C(=O)OC(C)(C)C)cc1
inactive: [6] | [7] | [8] | [9] | [10] | [11] | [13]
active: [2] 12.5 µM | [3] 5.23 µM | [4] 2.48 µM | [5] 6.63 µM | [12] 5.04 µM

S=C([S-])NCCNC(=S)[S-].[Mn+2]
not listed: [1] | [14] | [15] | [16] | [17] | [18] | [19] | [20]
inactive: all other assays above

S=C(S)NCCNC(=S)S.[Mn+2].[S-]C([S-])=NCCN=C([S-])[S-].[Zn+2]
not listed: [1] | [17] | [20]
inactive: all other assays above

CC(C)(c1ccc(O)cc1)c1ccc(O)cc1
not listed: [1]
inactive: all other assays above

CSC(=O)c1cccc2nnsc12
not listed: [1] | [14] | [15] | [16] | [17] | [18] | [19] | [20]
inactive: all other assays above

N[C@@H](Cc1cc(I)c(Oc2ccc(O)c(I)c2)c(I)c1)C(=O)O
inactive: [14] | [20] | [15] | [16] | [18]

C#CCOC(=O)[C@@H](C)Oc1ccc(Oc2ncc(Cl)cc2F)cc1
inactive: [2] | [3] | [4] | [5] | [6] | [7] | [9] | [10] | [11] | [12] | [13]
